These results are taken from the supplement of paper PMC3414501.

Molecules are shown by their SMILES. Where a name gives a salt, the structure may show the parent alone.

The subject of test [1] is S. cerevisiae SK1 pCDA2-eGFP (USY613), sporulating. Briefly: CDA2-GFP sporulation assay sensitivity score (z-score vs DMSO controls); higher = stronger inhibition of sporulation, active = hit call of the paper.
The subject of test [2] is S. cerevisiae NKY1551 his4x/his4B, sporulating. Briefly: HIS4 meiotic recombination assay sensitivity score (z-score vs DMSO controls); higher = stronger inhibition of sporulation/recombination, active = hit call of the paper.
Test [3] relates to S. cerevisiae BY4741 (wild-type), vegetative growth in YPD. Briefly: growth sensitivity score (doubling time z-score vs DMSO controls); higher = slower growth, strongly negative scores also mark growth inhibition (complete suppression), active = hit call of the paper. The essentials: (§1)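 Yeast (Saccharomyces cerevisiae BY4741 and AD1-9) was grown in rich medium in microtiter plates from a starting OD600 of 0.065, with optical density read every 15 min over 24 hours. The growth sensitivity score was the difference between compound and solvent-only means, divided by the solvent-only standard deviation. Every experiment had eight solvent-only wells.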

Test [4] has as its system S. cerevisiae AD1-9 (efflux-pump deficient), vegetative growth in YPD. The description is as above. Summed up: as §1
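Wherever CDA2-GFP sporulation assay sensitivity score (z-score vs DMSO controls) is given: active if sensitivity score above 5.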
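Wherever HIS4 meiotic recombination assay sensitivity score (z-score vs DMSO controls) is given: active if sensitivity score above 5.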

Regarding `COc1ccccc1N1CCN(CC(O)COc2cccc3ccccc23)CC1` (centres undefined) [Naftopidil] (stock concentration (mM, diluted 1:100): 10), the “CDA2-GFP sporulation assay sensitivity score” value in test [1] is 9.59 (active). For the same compound, in test [2], the “HIS4 meiotic recombination assay sensitivity score” value was 5.23 (active). Besides, the growth sensitivity score in test [3] was 7.62 (active).
On to `C=CCc1ccc(O)c(-c2ccc(O)c(CC=C)c2)c1` [Honokiol] (stock concentration (mM, diluted 1:100): 10.1), for which, in test [1], the “CDA2-GFP sporulation assay sensitivity score” value was 0.56 (inactive).
As for `NC(N)=Nc1nc(CSCC/C(N)=N/S(N)(=O)=O)cs1` [Famotidine] (stock concentration (mM, diluted 1:100): 10), the “CDA2-GFP sporulation assay sensitivity score” value in test [1] is 0.3 (inactive). Also, the values for the growth sensitivity score in test [4] and in test [3] were -2.06 and -0.98 (inactive), respectively.
For `CCCCCCCCCCC[C@@H](C[C@@H]1OC(=O)[C@H]1CCCCCC)OC(=O)[C@H](CC(C)C)NC=O` [Orlistat] (stock concentration (mM, diluted 1:100): 10), in that order: -2.33 (inactive), -0.73 (inactive) and 0.78 (inactive).
Consider `CNCC[C@H](Oc1cccc2ccccc12)c1cccs1` [Duloxetine] (stock concentration (mM, diluted 1:100): 10), for which the “CDA2-GFP sporulation assay sensitivity score” value in test [1] was 1.64 (inactive). Besides, the growth sensitivity score is 99.6 (active) in test [4] and 11 (active) in test [3].
Take `CCC(C)(C)N=C(NC#N)Nc1cccnc1` [Tocris-1355] (stock concentration (mM, diluted 1:100): 9.9): the “CDA2-GFP sporulation assay sensitivity score” value in test [1] was 3.65 (inactive). The growth sensitivity score in test [4] is -1.02 (inactive); in test [3] it was 0.46 (inactive).
As for `C[C@]12CCC(=O)C=C1CC[C@@H]1[C@@H]2C(=O)C[C@@]2(C)[C@H]1CC[C@]2(O)C(=O)CO` [Cortisone] (stock concentration (mM, diluted 1:100): 10), the “CDA2-GFP sporulation assay sensitivity score” value in test [1] is 2.53 (inactive). Further, the growth sensitivity score in test [4] was 0.78 (inactive); in test [3], -0.57 (inactive).
For `COC(=O)C1=C(C)NC(C)=C(C(=O)OC)C1c1ccccc1[N+](=O)[O-]` [Nifedipine] (stock concentration (mM, diluted 1:100): 10.7) the same measures were 3.14 (inactive), 60 (active) and 4.28 (active).
For `Cc1c(O)c(=O)ccn1C` [Deferiprone] (stock concentration (mM, diluted 1:100): 10) the same measures were 2.38 (inactive), -1.63 (inactive) and 0.2 (inactive).
As for `Cc1ccnc2c1NC(=O)c1cccnc1N2C1CC1` [Viramune] (stock concentration (mM, diluted 1:100): 10), in test [1], the “CDA2-GFP sporulation assay sensitivity score” value is -3.55 (inactive). For the same compound, the growth sensitivity score is -1.4 (inactive) in test [4] and -1.29 (inactive) in test [3].
Turning to `Cc1cn([C@H]2C=C[C@@H](CO)O2)c(=O)[nH]c1=O` [Stavudine] (stock concentration (mM, diluted 1:100): 10), in test [1], the “CDA2-GFP sporulation assay sensitivity score” value was -1.16 (inactive). The growth sensitivity score in test [4] is 0.68 (inactive); in test [3], 0.1 (inactive).
For `CN(C/C=C/C#CC(C)(C)C)Cc1cccc2ccccc12` [Terbinafine hydrochloride] (stock concentration (mM, diluted 1:100): 8.9), the “CDA2-GFP sporulation assay sensitivity score” value in test [1] was -2.07 (inactive). Besides, the results for the growth sensitivity score in test [4] and in test [3] were 30.1 (active) and 93.8 (active), respectively.
With `CCC(C)n1ncn(-c2ccc(N3CCN(c4ccc(OCC5COC(Cn6cncn6)(c6ccc(Cl)cc6Cl)O5)cc4)CC3)cc2)c1=O` (centres undefined) [Itraconazole] (stock concentration (mM, diluted 1:100): 10.1), the “CDA2-GFP sporulation assay sensitivity score” value in test [1] was 0.16 (inactive). Also, the growth sensitivity score in test [4] was 21.4 (active); in test [3], 10.9 (active).
Turning to `O=C(O[C@@H]1C[C@@H]2C[C@H]3C[C@H](C1)N2CC3=O)c1c[nH]c2ccccc12` [Dolasetron mesylate] (stock concentration (mM, diluted 1:100): 10.4), the “CDA2-GFP sporulation assay sensitivity score” value in test [1] was -1 (inactive). The figures for the growth sensitivity score in test [4] and in test [3] were -0.71 (inactive) and 0.44 (inactive), respectively.
For `COc1cc(N)c(Cl)cc1C(=O)NC1CCN(CCCOc2ccc(F)cc2)CC1OC` (centres undefined) [Cisapride] (stock concentration (mM, diluted 1:100): 10.5) the same measures were 0.78 (inactive), 8.05 (active) and 1.35 (inactive).
Consider `COc1cc(C(=O)NS(=O)(=O)c2ccccc2C)ccc1Cc1cn(C)c2ccc(NC(=O)OC3CCCC3)cc12` [Zafirlukast] (stock concentration (mM, diluted 1:100): 10), for which the “CDA2-GFP sporulation assay sensitivity score” value in test [1] was 0.72 (inactive). The growth sensitivity score in test [4] is 40.9 (active); in test [3], -1.75 (inactive).
For `CN1C2CCCC1CC(NC(=O)c1nn(C)c3ccccc13)C2` (centres undefined) [Granisetron hydrochloride] (stock concentration (mM, diluted 1:100): 9), in that order: 2.25 (inactive), -1.22 (inactive) and -0.57 (inactive).
On to `CCOC(=O)OC(C)OC1=C(C(=O)Nc2ccccn2)N(C)S(=O)(=O)c2ccccc21` (centres undefined) [Ampiroxicam] (stock concentration (mM, diluted 1:100): 10), for which, in test [1], the “CDA2-GFP sporulation assay sensitivity score” value was 3.3 (inactive). In addition, the growth sensitivity score in test [4] is -0.54 (inactive); in test [3], -0.19 (inactive).
As to `CC(C)C[C@H](NC(=O)[C@@H](O)[C@H](N)Cc1ccccc1)C(=O)O` [Bestatin] (stock concentration (mM, diluted 1:100): 10), the “CDA2-GFP sporulation assay sensitivity score” value in test [1] was -0.06 (inactive). The growth sensitivity score is -1.24 (inactive) in test [4] and -1.14 (inactive) in test [3].
Consider `Nc1ncnc2c1ncn2[C@@H]1O[C@H](CO)C[C@@H]1O` [3-Deoxydenosine] (stock concentration (mM, diluted 1:100): 10), for which the “CDA2-GFP sporulation assay sensitivity score” value in test [1] is 19.9 (active). In addition, the growth sensitivity score in test [4] is 110 (active); in test [3], 1.06 (inactive).
For the compound `CNNCc1ccc(C(=O)NC(C)C)cc1` [Procarbazine hydrochloride] (stock concentration (mM, diluted 1:100): 8.6), the “CDA2-GFP sporulation assay sensitivity score” value in test [1] was -0.1 (inactive). The growth sensitivity score in test [4] was -0.84 (inactive); in test [3], 0.69 (inactive).
For `NC1CCN(c2nc3c(cc2F)c(=O)c(C(=O)O)cn3-c2ccc(F)cc2F)C1` (centres undefined) [Tosufloxacin tosylate] (stock concentration (mM, diluted 1:100): 7) the same measures were 1.34 (inactive), 1.02 (inactive) and -0.39 (inactive).
For the compound `Nc1c2c(nc3c1CCC3)CCCC2` [Amiridine] (stock concentration (mM, diluted 1:100): 10), the “CDA2-GFP sporulation assay sensitivity score” value in test [1] is 2.39 (inactive). Further, the growth sensitivity score in test [4] is 4.09 (active); in test [3], 4.93 (active).
For the compound `NNCCc1ccccc1` [Phenelzine sulfate salt] (stock concentration (mM, diluted 1:100): 10), the “CDA2-GFP sporulation assay sensitivity score” value in test [1] is 1.83 (inactive). Also, the growth sensitivity score in test [4] was -0.66 (inactive); in test [3], 0.3 (inactive).
As for `O=c1c(-c2ccccc2)c1-c1ccccc1` [Diphenylcyclopropenone] (stock concentration (mM, diluted 1:100): 10), in test [1], the “CDA2-GFP sporulation assay sensitivity score” value was 0.85 (inactive). In addition, the results for the growth sensitivity score in test [4] and in test [3] were 110 (active) and 39.9 (active), respectively.
`C[C@]12CCC(=O)C=C1CC[C@@H]1[C@@H]2CC[C@@]2(C)[C@H]1CC[C@]2(O)C(=O)CO` [Cortodoxone] (stock concentration (mM, diluted 1:100): 10): the “CDA2-GFP sporulation assay sensitivity score” value in test [1] was 5 (inactive). The growth sensitivity score in test [4] is 6.84 (active); in test [3], -0.69 (inactive).
For `CCOC(=O)C1=C(C)NC(C)=C(C(=O)OC)C1c1cccc([N+](=O)[O-])c1` (centres undefined) [Nitrendipine] (stock concentration (mM, diluted 1:100): 10), in that order: 10.3 (active), 23.1 (active) and 1.09 (inactive).
Take `CC(=O)OCC(=O)NCCCOc1cccc(CN2CCCCC2)c1` [Roxatidine acetate hydrochloride] (stock concentration (mM, diluted 1:100): 9.1): in test [1], the “CDA2-GFP sporulation assay sensitivity score” value was 0.57 (inactive). Also, the growth sensitivity score in test [4] is -0.42 (inactive); in test [3] it was -1.51 (inactive).
For `CN1CCN(c2c(F)cc3c(=O)c(C(=O)O)cn4c3c2SCC4)CC1` [Rufloxacin hydrochloride] (stock concentration (mM, diluted 1:100): 10), in that order: -0.17 (inactive), 17.4 (active) and -0.18 (inactive).
For `CO[C@H]1/C=C/O[C@@]2(C)Oc3c(C)c(O)c4c(O)c(c5c(nc6cc(C)ccn65)c4c3C2=O)NC(=O)/C(C)=C\C=C\[C@H](C)[C@H](O)[C@@H](C)[C@@H](O)[C@@H](C)[C@H](OC(C)=O)[C@@H]1C` [Rifaximin] (stock concentration (mM, diluted 1:100): 10) the same measures were 4.99 (inactive), -1.56 (inactive) and -1.64 (inactive).
Take `CCN(CC)C(=O)C1(c2ccccc2)CC1CN` (centres undefined) [Milnacipran] (stock concentration (mM, diluted 1:100): 10): in test [1], the “CDA2-GFP sporulation assay sensitivity score” value was 2.47 (inactive). Besides, the growth sensitivity score in test [4] is -0.1 (inactive); in test [3] it was -0.02 (inactive).
As to `Nc1ccn([C@H]2CC[C@@H](CO)O2)c(=O)n1` [Zalcitabine] (stock concentration (mM, diluted 1:100): 10), in test [1], the “CDA2-GFP sporulation assay sensitivity score” value was 1.61 (inactive). Moreover, the growth sensitivity score was -0.86 (inactive) in test [4] and -1.35 (inactive) in test [3].
As for `O=c1[nH]cnc2c1ncn2[C@H]1CC[C@@H](CO)O1` [Didanosine] (stock concentration (mM, diluted 1:100): 10.1), in test [1], the “CDA2-GFP sporulation assay sensitivity score” value is -0.63 (inactive). The growth sensitivity score is -1.72 (inactive) in test [4] and -1.9 (inactive) in test [3].
Regarding `CC(=O)Nc1ccc(CC(=O)O)cc1` [Actarit] (stock concentration (mM, diluted 1:100): 10), the “CDA2-GFP sporulation assay sensitivity score” value in test [1] is 0.84 (inactive). In addition, the growth sensitivity score in test [4] is 0.98 (inactive); in test [3], -2 (inactive).
As to `Cc1ccc(NC(=O)c2ccc(CN3CCN(C)CC3)cc2)cc1Nc1nccc(-c2cccnc2)n1` [Imatinib mesylate] (stock concentration (mM, diluted 1:100): 8.4), the “CDA2-GFP sporulation assay sensitivity score” value in test [1] is 7.85 (active). Further, the figures for the growth sensitivity score in test [4] and in test [3] were 7.33 (active) and 0.53 (inactive), respectively.
For `COC(=O)C1=C(C)NC(C)=C(C(=O)OC(C)C)C1c1cccc2nonc12` (centres undefined) [Isradipine] (stock concentration (mM, diluted 1:100): 9.9), in test [1], the “CDA2-GFP sporulation assay sensitivity score” value was 1.45 (inactive). For the same compound, the growth sensitivity score in test [4] was 137 (active); in test [3] it was 0.93 (inactive).
For `COc1cc2nc(N3CCN(C(=O)c4ccco4)CC3)nc(N)c2cc1OC` [Prazosin] (stock concentration (mM, diluted 1:100): 10), the “CDA2-GFP sporulation assay sensitivity score” value in test [1] was 1.07 (inactive). Besides, the growth sensitivity score in test [4] is 2.31 (active); in test [3] it was -0.58 (inactive).
